Bioassay records: PubChem BioAssay, The Scripps Research Institute Molecular Screening Center
TEAD-YAP inh: TEAD-YAP interaction inhibition, primary screen, TEAD-YAP interaction inhibitor project, luminescence, HEK-TIYL cells | TEAD-Gal4/YAP UAS-luciferase luminescence | AID 1259422, 2018 | hit rate 1.4% among 640,000 | inhibition, % at 9.12 µM; in the data active means inhibition above about 32%;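 further: 0% = median of test compound wells and 100% = reference inhibitor wells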
GPR151 ag: activators of human GPR151, primary screen, cell-based, PathHunter beta-arrestin, luminescence; activation, % at 11.2 µM; PathHunter beta-arrestin GPR151 cells; hit rate 1% among 650,000; in the data active means activation above about 4.9%;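 further: 0% = median of compound wells and 100% = cells with positive control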
MITF primary: MITF inhibitors, primary screen, biochemical, AlphaScreen, human. AID 1259374, 2018. hit rate 0.91% among 650,000. AlphaScreen MITF homodimerization, bead proximity signal. Microphthalmia-associated transcription factor (Homo sapiens), O75030. inhibition, % at 2.6 µM; in the data active means inhibition above about 50%;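 further: 0% = vehicle wells with protein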
FBW7 act: FBW7 E3 ligase activators, primary screen, biochemical, AlphaScreen, human; F-box/WD repeat-containing protein 7 (Homo sapiens), Q969H0; AlphaScreen FBW7–phospho-cyclin E peptide binding, activator screen; normalized activity (activation), % at 26.1 µM; hit rate 0.13% among 650,000; AID 1259310, 2017; in the data active means normalized activity above about 1.9%;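 further: purified mutant Fbw7 with reduced substrate affinity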
* hit, by the source's call. In the library only some 3.5% were active in any assay of this set; here they are far more common.

SMILES	TEAD-YAP inh	GPR151 ag	MITF primary	FBW7 act
CCOC(=O)/C(=C\N(C)C)C(=O)c1cc([N+](=O)[O-])c(Cl)cc1Cl	38*	0	5	0
CC(C)C(=O)NC(c1ccco1)c1ccc2cccnc2c1O (stereo not given)	64*	-2	44	-2
COc1ccccc1CN1CCNC(=O)C1CC(=O)NCc1ccc(F)cc1 (stereo not given)	17	0	12	0
CCN(CC)C(=O)C(Cl)c1ccccc1 (stereo not given)	7	0	-2	0
CCC(Sc1nc(C)cc(C)n1)C(=O)Nc1ccccc1C#N (stereo not given)	3	-1	-17	0
Cc1cc(-c2nc3ccccc3s2)ccc1N	81*	-8	3	0
CCOc1ccc(S(=O)(=O)NCc2ccncc2)cc1C	55*	0	-2	0
COc1ccc(C)cc1NS(=O)(=O)c1cccc(C(=O)O)c1	-2	0	19	1.9*
COc1cc2ccccc2cc1C(=O)N/N=C/c1cccs1	50*	0	-9	0
COc1ccc(OC)c(S(=O)(=O)Oc2c(C)cccc2C)c1	-3	3	-5	0
COc1ccc(Oc2nc3c(C)cccn3c(=O)c2/C=C(\C#N)C(=O)N2CCCCC2)cc1	4	1	6	0
COc1ccc(NC(=O)C2C3C=CC4(O3)C2C(=O)N(Cc2ccccc2F)C4C(=O)NC2CCCC(C)C2C)cc1 (stereo not given)	6	-1	2	0
Cc1ccc(C(=O)Nc2ccc(Cl)cc2)cc1S(=O)(=O)N1CCOCC1	-9	0	-7	0
COc1cc(CN2CCC(C)CC2)c([N+](=O)[O-])cc1OC	0	0	-6	0
Cc1cccc2c1[nH]c1nc(N/N=C\c3c[nH]c4ccccc34)nnc12	44*	-1	-2	0
O=C1OC(c2ccc(Cl)cc2)=C/C1=C\c1ccco1	-9	0	53*	0
Cc1ccc(NC(=O)C2c3ccccc3Oc3ccccc32)cc1Cl	-1	-2	11	0
COc1ccc(C/C(N)=N/OC(=O)Cc2ccccc2)cc1	-7	-1	0	0
O=C(Nc1nc2ccccc2s1)c1ccccc1Cl	81*	-10	-18	0
Cc1cccc(C(=O)Nc2nc3ccccc3[nH]2)c1	32*	-5	7	0
c1ccc(CNc2nc(Nc3ccccn3)nc3c2ncn3-c2ccsc2)cc1	5	-2	12	0
Cc1cc(NC(=O)CSc2nc3ccccc3c(=O)n2NC(=O)c2ccccc2)n[nH]1	47*	-4	-3	0
Cn1c(Nc2nc(Nc3ccc4c(c3)OCO4)c3[nH]cnc3n2)nc2ccccc21	-8	1	-1	14*
CC(CNC(=O)c1ccc2c(c1)CC(c1nc3ccc(-c4ccnc(N)n4)cc3[nH]1)CO2)c1cccs1 (stereo not given)	45*	1	-6	2.7*
O=C(O)C(=O)/C(=C\c1ccsc1)c1ccc2ccccc2n1	45*	-5	22	0
SMILES	TEAD-YAP inh	GPR151 ag	MITF primary	FBW7 act
COc1cc(C(Nc2cc(C)ccn2)c2ccc3cccnc3c2O)ccc1O (stereo not given)	-11	1	54*	0
COC(=O)c1ccccc1NC(=O)c1cnn(-c2ccccc2)c1NC(=O)c1ccccc1F	7	1	-1	0
O=C(O)C1CC(Br)C(Br)CC1C(=O)NCc1cccnc1 (stereo not given)	-5	0	-1	0
O=C(CC1CCCCC1)Nc1nnc2n1CCS2	-4	1	19	3.1*
O=C(N/N=C\c1cc(Cl)ccc1O)c1cccs1	43*	2	35	-1
O=C1NC(=S)N(c2ccccc2)C(=O)/C1=C\c1ccoc1	3	1	71*	0
COc1ccc(CCNc2ncnc3ccc(I)cc23)cc1OC	74*	4	9	0
CCOC(=O)c1ccc(-n2c(C)cc(/C=C3/NC(=O)N(c4ccccc4)C3=O)c2C)cc1	2	2	-13	0
Oc1ccc(CCNc2nc(Nc3ccccn3)nc3c2ncn3-c2ccccc2)cc1	34*	1	-9	0
CCOC(=O)COc1ccc2c(=O)c(-c3ccc(OC)cc3)c(C)oc2c1	3	3	-5	0
COC(=O)Nc1cc([N+](=O)[O-])cc([N+](=O)[O-])c1Br	99*	4	-4	0
